# Compound activity (PubChem)
# Shown are actives, neighbours in structure and some others; about 3.1% of the full set was active somewhere.
# Mcl1 Noxa PPI: Mcl-1/Noxa interaction inhibition | 1.5% of 220,000 active | Q07820 | TR-FRET Mcl-1/Noxa peptide binding, 2 h | inhibition, % at 21.7 µM;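 active means compounds that cut the protein-peptide binding signal by more than 50% relative to plate controls in a single-dose test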;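 further: His-tagged Mcl-1 with rhodamine Noxa BH3 peptide and terbium anti-His antibody; 0% = Mcl-1 plus Noxa peptide wells and 100% = peptide-only wells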
# Target sequence (Q07820 whole entry, looked up): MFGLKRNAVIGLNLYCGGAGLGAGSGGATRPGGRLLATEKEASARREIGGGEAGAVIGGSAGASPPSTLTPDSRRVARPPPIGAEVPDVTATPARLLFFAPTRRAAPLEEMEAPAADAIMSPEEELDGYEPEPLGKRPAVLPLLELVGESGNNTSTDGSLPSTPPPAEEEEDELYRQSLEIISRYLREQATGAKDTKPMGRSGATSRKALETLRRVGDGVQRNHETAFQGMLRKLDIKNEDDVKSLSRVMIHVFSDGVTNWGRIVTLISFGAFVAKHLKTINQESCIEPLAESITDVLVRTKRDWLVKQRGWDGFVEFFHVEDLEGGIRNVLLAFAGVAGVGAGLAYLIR
# 14-3-3 Bad PPI: disrupts binding of bovine 14-3-3 zeta to phospho-Bad peptide; P63103; TR-FRET 14-3-3zeta/Dy647-pBad peptide displacement, 1 h; inhibition, % at 21.7 µM; 0.71% of 220,000 active;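 active means inhibition above about 70%, limit read from the data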;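 further: 0% = full 14-3-3 plus peptide FRET controls and 100% = background without 14-3-3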
# Target sequence (P63103 whole entry, looked up): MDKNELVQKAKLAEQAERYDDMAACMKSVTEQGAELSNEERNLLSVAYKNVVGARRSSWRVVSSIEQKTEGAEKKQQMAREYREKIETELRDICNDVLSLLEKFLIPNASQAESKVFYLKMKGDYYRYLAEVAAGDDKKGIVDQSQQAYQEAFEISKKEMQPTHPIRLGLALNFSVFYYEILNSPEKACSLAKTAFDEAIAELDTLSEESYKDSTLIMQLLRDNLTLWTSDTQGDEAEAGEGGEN
# NCF1 inh: blocks human p47phox regulatory protein of NADPH oxidases | P14598 | p47phox/p22phox peptide binding, fluorescence polarization, 2 h | inhibition, % at 24.7 µM | 0.53% of 220,000 active | AID 1274;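 active means inhibition above about 30%, limit read from the data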;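 further: 0% = p47phox with labelled peptide and 100% = labelled peptide alone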
# Mcl-1 Bim block: inhibitors of Bim-Mcl-1 interaction, human | Q07820 | 0.1% of 190,000 active | Bead-based flow cytometry, Bim peptide-Mcl-1 binding | inhibition, % at 10 µM; in the data active means inhibition above about 40%;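 further: 0% = no compound tracer wells and 100% = peptide blocker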
# Mcl1 Bid PPI: disrupts binding of human Mcl-1 to Bid peptide. inhibition, % at 21.7 µM. TR-FRET Mcl-1/Bid-Dy647 peptide binding, 1536-well. AID 1021. 0.97% of 220,000 active;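 active means compounds that cut the binding signal by more than half at the single screening dose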;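 further: His-tagged Mcl-1 with europium anti-His antibody binding Bid BH3 peptide; 0% = Mcl-1 plus peptide wells and 100% = peptide-only wells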
# Starred values were filed as active, the others as inactive; . = no result shown; [ ] = remark or other dose.
SMILES,Mcl1 Noxa PPI,14-3-3 Bad PPI,NCF1 inh,Mcl-1 Bim block,Mcl1 Bid PPI
CC(C)[C@H](NC(=O)NCCC1=CCCCC1)C(=O)O,-1,2,-9,.,94*
Cc1ccc2nc(-c3ccc(SCC(=O)Nc4nc(C)cs4)nc3)[nH]c2c1,21,-4,-29,-5,-23
CC(C)=CC(O)C/C(C)=C/COc1ccc2ccc(=O)oc2c1 (stereo not drawn),25,-5,-4,.,-43
Cc1ccccc1-n1c(=O)c2ccccc2n2cnnc12,15,1,7,-2,-5
Cc1ccc(Nc2cc(C)c3c(O)cccc3n2)cc1C,54*,-1,-10,.,-25
CCn1c(SCC(=O)Nc2cccc(C)n2)nc2c1c(=O)n(C)c(=O)n2C,13,-3,-1,8,-29
Cc1cc(C(=O)COC(=O)c2cc(O)c3ccccc3c2O)c(C)n1CC1CCCO1 (stereo not drawn),99*,73*,28,0,37
O=C(COC(=O)c1cc(-c2ccco2)nc2ccccc12)NCc1ccccc1,37,-4,-6,0,-6
CN1CCN(C(=O)CSc2nc(-c3cccs3)ccc2C#N)CC1,56*,1,-34,-1,-9
O=C(Nc1sc2c(c1C(=O)O)CCC2)c1ccc(F)cc1,18,-10,8,8,-52
CCN(CC)c1ccc(NC(=O)Nc2ccc(C(C)=O)cc2)cc1,97*,0,-12,-5,5
CC(C)Nc1ccc(C(CC(N)=O)NC(=O)Cc2ccc(Cl)cc2)cc1[N+](=O)[O-] (stereo not drawn),15,-7,-4,.,-46
O=C(O)c1ccccc1NS(=O)(=O)c1ccccc1C(F)(F)F,53*,12,4,-2,-5
Cc1ccccc1C(=O)NC(=S)Nc1sc2c(c1C#N)CCCC2,6,-3,8,-3,93*
O=c1c2ccccc2sn1-c1nccs1,23,-28,104*,-1,-56
O=C(CSc1ccccn1)N/N=C/c1ccccc1[N+](=O)[O-],11,84*[fluorescence artefact?],-3,-2,11
COc1ccc(N2CCN(C(c3ccccc3OC)c3nnnn3C3CCCC3)CC2)cc1 (stereo not drawn),26,23,-13,-1,34
CN(C)c1ccc(-n2cccc2)cc1,62*,1,-4,.,-104
O=C(COc1ccc(Cl)cc1)Nc1ccc(Cl)cn1,-1,82*,-1,0,-15
C=CCN(C(=O)CNC(=O)c1cccs1)C(C(=O)NC1CCCCC1)c1cccnc1 (stereo not drawn),13,-4,47*,5,9
O=C(c1ccco1)N1CCN(CC(=O)N2c3ccccc3CCc3ccccc32)CC1,15,31,10,-2,56*
COC(=O)C1=C(C)N(Cc2ccc(C)cc2)C(=O)/C1=C\c1ccc(O)c(OC)c1,31,-3,-22,1,-16
COCCn1c(C)cc(C(=O)CSc2nc3ccccc3c(=O)[nH]2)c1C,61*,-17,-13,-2,-46
CCN1CCN(c2cc(C)c3cc(NC(=S)N4CCCC(C)C4)ccc3n2)CC1 (stereo not drawn),21,1,-4,0,-70
Cc1ccc2c(c1)N(CCC(=O)NCCN1CCOCC1)C(=O)CO2,52*,-9,7,-3,-7
SMILES,Mcl1 Noxa PPI,14-3-3 Bad PPI,NCF1 inh,Mcl-1 Bim block,Mcl1 Bid PPI
CCN(CC)c1ccc(NC(=O)c2cncc(Br)c2)cc1,58*,3,-5,-4,-5
O=C1NC(=NCc2ccccc2)S/C1=C/c1ccc(O)cc1,14,-15,-39,-4,-20
CCCSc1cc(=O)n(-c2ccc(F)cc2)nc1C(=O)OCC,-4,-9,-3,2,-5
O=C(OCc1cc(=O)n2c(n1)sc1ccccc12)c1cccc(O)c1,67*,3,-37,-5,30
CCOc1ccc(-c2c(=O)n(OCc3ccc([N+](=O)[O-])cc3)c3ccccc3[n+]2[O-])cc1,-3,-4,7,-3,20
CNC(=O)COC(=O)c1cc(-c2ccco2)nc2ccccc12,76*,61,-2,.,1
c1coc(C2Nc3cccc4cccc(c34)N2)c1,76*,-14,24,15,-21
COc1ccc(/C=N/n2c(=O)[nH]c3c([nH]c4ccc(Cl)cc43)c2=O)cc1CN1CCCCC1,21,16,0,.,-28
Cc1snc(SCC(=O)c2ccc([N+](=O)[O-])cc2)c1C#N,66*,2,-1,-6,-34
O=C(CSc1cccc[n+]1[O-])Nc1cc([N+](=O)[O-])ccc1Cl,17,-6,-4,0,-12
C#CCOCCOCCOCCNc1nc(N2CCN(C(=O)Cn3cc(CCCN=C(N)N)nn3)CC2)nc(N2CCN(C(=O)Cn3cc(CCCN=C(N)N)nn3)CC2)n1,42,88*,15,-1,58*
CCCOc1ccc(S(=O)(=O)NNC(=O)c2cc3ccccc3o2)cc1,8,-9,-7,-2,-1
CCOC(=O)C1CCN(Cc2cc(C(C)(C)C)c(O)c(C(C)(C)C)c2)CC1,-28,-5,-6,-2,-26
O=C(c1cccc(F)c1)N1CCC(N2CCOCC2)CC1,30,74*,-7,1,35
O=S1(=O)CCN(Cc2ccc(Cl)c(Cl)c2)CC1,8,-13,-3,-1,-17
COc1ccc(NC(=O)CN2CCOCC2)cc1,-3,73*,-7,-3,71*
CCN(CC(=O)NCc1cccs1)C(=O)CCc1c[nH]c2ccccc12,19,-4,-7,1,-40
O=C(CN1C(=O)/C(=C2\SC(=S)N(C3CCS(=O)(=O)C3)C2=O)c2ccccc21)Nc1ccc(F)cc1 (stereo not drawn),78*,49,26,.,78*
Cc1ncc(CO)c(/C=N/NC(=O)c2cc(O)c(O)c(O)c2)c1O,67*,-2,2,4,-66
OCCC1CN(Cc2nc3c(s2)CCCC3)CCN1Cc1ccccc1 (stereo not drawn),-18,0,-5,.,-14
C/C(CCc1ccc2c(c1)OCO2)=N\N=C1\NC(=O)CC(C(=O)Nc2ccc(Cl)cc2)S1 (stereo not drawn),-30,19,-13,-2,4
O=C(O)c1ccc2c(=O)n3cc(C(=O)c4ccccc4O)cc(Cl)c3nc2c1,60*,1,-25,.,-94
C#CCN1C(=O)S/C(=C/C=C/c2ccc(N(C)C)cc2)C1=O,44,-10,44*,-4,-39
O=C(Cc1cccs1)N1CCN(S(=O)(=O)c2ccccc2)CC1,14,-7,-6,-2,97*
Cc1ccc(NC(=O)CN2C(=O)S/C(=C/c3ccc(-c4cc(C(=O)O)ccc4C)o3)C2=O)cc1C,84*,76*[fluorescence artefact?],-44,4,94*
O=C(NCCc1ccc2c(c1)OCO2)C1CCN(S(=O)(=O)c2ccc(Cl)cc2)CC1,-2,-2,-1,0,-9
O=C(Nc1ccc(F)cc1)Nc1csc2ccccc12,19,0,-11,.,-25
COC(=O)c1sccc1NC(=O)c1c(C)noc1C,10,-3,7,1,17
